High-throughput results from PubChem.
WT yeast gro inh = growth inhibition of WT yeast, mitochondrial fusion screen; 190,000 tested, 2.1% active; inhibition, % at 10 µM; mitochondrial fusion phenotypic screen, WT strain; in the data active means inhibition above about 58%; tested in S. cerevisiae
Ins promoter up = MIN6 insulin promoter up-regulation; 190,000 tested, 0.3% active; z-score at 5 µM; MIN6 insulin promoter-GFP reporter, high-content imaging; hits give high values; AID 1625;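 active means z-score above 3 at 5 µM with at least 500 cells counted in the well; inconclusive means wells under 500 cells, flagged as cytotoxic or low count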
Insulin prom inh = TRM-6 insulin promoter activity inhibition; TRM-6 cells (human fetal islet line), insulin promoter-eGFP reporter, imaging; reporter expression induced with tamoxifen; 130,000 tested, 0.9% active; AID 1273; inhibition, % at 2 µM;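 active means inhibition above the mean plus 3 SD, with well images judged a real hit on visual review, cut at about 60% in these data, passing the limit was not always enough; inconclusive means inhibition over the cutoff but images rejected on review; inactive means inhibition not above the cutoff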
Autophagy mod = alters autophagy in cells; MEF GFP-LC3 puncta imaging; test concentration mostly 10 µM; calls only at 10 µM (by protocol); 190,000 tested, 0.98% active;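 active means percentage of spot-positive cells more than 3 SD above its plate mean, without a fluorescence outlier flag or 80% toxicity; inconclusive means no clear call, values can overlap the other calls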;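 further: spot-positive cell cutoff set from DMSO-treated cells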
L major viab = inhibitors of Leishmania major promastigote growth; Leishmania major promastigotes, resazurin fluorescence viability; inhibition, % at 10 µM; 200,000 tested, 9% active; AID 1063; in the data active means inhibition above about 50%;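 further: promastigotes grown with compound for 44 hours at 28 °C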
* marks the source's active call; other numbers are inactive results; i = inactive; ? = inconclusive; / = not tested or not shown; + = active, no number. In the library only some 11% were active in any assay of this set; here they are far more common.

SMILES	WT yeast gro inh	Ins promoter up	Insulin prom inh	Autophagy mod	L major viab
COCCCNC(=S)NC1CC2CCCC(C1)N2Cc1ccco1 (centres undefined)	99*	-0.12	0	i	0
CC(=O)c1ccccc1OCCOCCOCCOc1ccccc1C(C)=O	-16	-0.8	-29	i	-4
CC(=O)C1=C(C)NC(SCSc2ccccc2)=C(C#N)C1c1cccnc1 (centres undefined)	22	0.11	-500	i	100*
O=C(CCCN1CCC(O)(c2ccc(Cl)cc2)CC1)c1ccc(F)cc1	45	-0.29	41	i	97*
COc1ccccc1Cn1c(/C=C/c2ccccc2)nc2ccccc21	79*	0.65	21	i	44
COc1ccccc1N(C)S(=O)(=O)c1ccc(C(=O)Nc2ccc3nc(C)sc3c2)cc1	25	0.21	3	i	100*
Cc1ccc(S(=O)(=O)N/N=C/c2ccccc2O)cc1[N+](=O)[O-]	2	-0.31	/	+	-4
Cc1ccc(NC(=S)NCc2ccc3[nH]c4c(c3c2)CCCC4)cc1	73*	-0.18	27	i	17
O=C(c1ccc(Cl)c(S(=O)(=O)N2CCCC2)c1)N1CCN(c2ccccc2F)CC1	16	-0.49	/	i	-5
O=[N+]([O-])c1ccc(/C=N/Nc2nc(-c3ccccc3)c3cc(Br)ccc3n2)o1	73	1.6	19	i	93*
O=C1CN(C(=O)c2ccc(Br)o2)C(c2ccccc2)c2cc(Cl)ccc2N1 (centres undefined)	22	-0.52	/	i	87*
Cc1noc(C)c1S(=O)(=O)N(C)CC(=O)NCc1ccccc1	-9	0.7	/	i	-6
C(=N\Nc1nc(N2CCCCCC2)nc(N2CCCCCC2)n1)/c1ccccc1	68*	-0.28	36	i	61*
COc1ccccc1-c1nnn(C/C(N)=N/O)n1	-4	-0.4	-15	i	72*
CCOc1ccccc1NC(=O)c1cccc(S(=O)(=O)N(Cc2ccccc2)c2ccccc2OC)c1	2	-0.87	13	i	86*
O=c1c2ccccc2cnn1-c1nc2ccccc2[nH]1	86*	-0.66	-14	i	-4
O=S(=O)(Nc1ccc2cn[nH]c2c1)c1ccc(Cl)s1	-11	-0.81	/	i	2
O=C(c1ccccc1)c1nnc(-c2ccncc2)o1	72*	1.3	/	i	-5
CCOC(=O)C1(C)/C(=N/Nc2ccccc2Cl)C(=O)C(=O)N1c1ccccc1 (centres undefined)	34	0.16	?	i	-3
CCCCNc1c2c3c(cccc3n(C)c1=O)C(=O)c1ccccc1-2	64*	/	-433	i	6
O=c1c(Cl)c(N2CCCCC2)cnn1-c1nc2ccccc2[nH]1	56	0.36	-66	i	60*
Cc1ccc(C)c(NC(=O)C(Sc2ncnc3ccccc23)c2ccccc2)c1 (centres undefined)	-1	-0.02	30	i	73*
COC(=O)c1sccc1NC(=S)N1CCN(c2cccc(C)c2C)CC1	74*	-0.28	-17	i	0
CN(C)C(=O)COC(=O)c1ccc(S(=O)(=O)NCc2ccco2)cc1	/	0.35	/	/	/
CCCn1nnc(NCc2ccc(OCc3cccs3)c(OC)c2)n1	-16	-0.41	19	i	5
SMILES	WT yeast gro inh	Ins promoter up	Insulin prom inh	Autophagy mod	L major viab
FC(F)Sc1ccc(-n2cc(-c3ccccc3)[n+]3c2CCC3)cc1	4	-0.77	-79	i	16
CCN1CCN(C(=O)c2cnn3c(C(F)F)cc(-c4ccc(C)cc4)nc23)CC1	-2	-1.6	13	i	98*
O=C1CCCCC1Sc1nnc(-c2ccc3c(c2)OCO3)o1 (centres undefined)	4	-0.16	/	i	5
COC(=O)N/N=C/c1cn(Cc2ccc(Cl)cc2Cl)c2ccccc12	0	-0.19	2	i	11
COc1ccc(-c2[nH]ncc2CN(C)CC2CCCCO2)cc1F (centres undefined)	-9	0.03	/	+	-1
Cc1cc2nc(-c3ccc(SCc4ccc(C#N)cc4)nc3)[nH]c2cc1C	-20	-0.03	/	i	62*
C/C(=N\NC(=O)CC1N=C(Cc2ccccc2)NNC1=O)c1ccc(Br)cc1 (centres undefined)	/	0.36	/	/	/
COc1ccc(-c2cn3c(C)c(C(=O)Nc4cccc(C)n4)sc3n2)cc1	9	0.34	8	i	96*
O=C(/C=C/c1ccc([N+](=O)[O-])cc1)c1cccnc1	-17	-0.31	/	i	95*
Cc1ccc(NC(=O)C2CC2C)c(Cl)c1 (centres undefined)	-20	-0.29	/	i	0
Cc1ccc(C(=O)N2c3ccccc3N(Cc3ccccc3)C(=O)C2(C)C)cc1	85*	0.74	23	i	17
CC1=CC(C)(C)N(S(=O)(=O)c2ccc(C)cc2)c2cc(C)ccc21	76*	/	-28	+	99*
CCN(CC)S(=O)(=O)c1ccc(/C=C/C(=O)Nc2ccc(N3CCOCC3)cc2)cc1	/	-0.18	/	/	/
Brc1ccccc1-c1nnc(CSc2nnc3sc4ccccc4n23)o1	2	0.34	7	i	-4
O=C(Nc1ccccc1C(F)(F)F)c1ccc(CN2CCC(Cc3ccccc3)CC2)cc1	30	-0.14	7	i	64*
O=C(NNC(=S)Nc1ccc(OC(F)F)cc1)c1cc2c(s1)CCCC2	0	-0.52	/	i	-2
O=C(NCc1ccccc1Cl)C(=O)NCC1OCCN1S(=O)(=O)c1cccs1 (centres undefined)	-24	-0.94	-50	i	3
Cn1c(SCC(=O)N2CCOCC2)nc2sc3c(c2c1=O)CCCC3	36	-0.72	21	i	2
O=C(c1ccccc1Cl)N1CCc2ccccc2C1	-11	0.1	-71	i	6
Cc1cccc(NC(=S)NC2CCN(Cc3ccccc3)CC2)c1C	7	0.21	/	i	89*
COc1ccccc1CNC(=O)c1ccc(OC(F)F)c(OC)c1	4	-0.5	/	i	-2
Oc1ccc(Cn2ccnc2)c2cccnc12	-3	0.79	/	i	99*
CCCCN=C(NNc1ccc(Br)cc1)C(=O)OCC	64*	0.55	/	i	31
Cc1ccc(CNCc2cccnc2)s1	-23	0.35	/	i	66*
COc1ccc(C(=O)Nc2c(C)ccc3nsnc23)cc1[N+](=O)[O-]	11	-0.55	-13	i	83*
O=C(NC1=NN(c2ccccc2)CC1)Nc1ccccc1F	/	-1.2	/	/	/
COc1ccccc1-c1nnc(SCC(=O)NC2CCS(=O)(=O)C2)n1CCc1ccccc1 (centres undefined)	-8	-0.26	/	i	2
CCOC(=O)c1cnc(-n2nc(C)cc2C)nc1NCc1ccccc1	65*	-3.8	-21	i	90*
CCC(CC)c1nnc(NC(=O)c2ccc(S(=O)(=O)N3CCc4ccccc4C3)cc2)s1	-6	0.07	-69	i	-5
O=C(COC(=O)c1c[nH]c(=O)[nH]c1=O)Nc1ccccc1Br	/	0.12	/	/	/
